Screening results: PubChem BioAssay, several laboratories
Hits are enriched below; roughly 3.8% of the tested compounds scored in any of these assays.
HSP90 refold inh: HSP90 inhibitors, primary screen, cell lysate, luminescence | Rabbit reticulocyte lysate, luciferase refolding luminescence, 3 h | inhibition, % at 5.6 µM | hit rate 0.91% among 290,000 | AID 1789, 2009;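 active = inhibition above the screen-wide mean plus 3 SD, computed separately per campaign, cut at about 16% in these data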;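 note: inhibitors lower the luminescence because luciferase stays unfolded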
NALP1 inh: NALP1 inflammasome inhibitors in reconstituted yeast, colorimetric, S. cerevisiae, triplicate retest; inhibition, % at 10 µM; S. cerevisiae NALP1/ASC/caspase-1 growth, X-gal OD620, 72 h; hit rate 0.61% among 280,000; in the data active = inhibition mostly above about 24%, no sharp cut-off; inactive = mostly below about 32%
p-CIP stab down: p/CIP-EGFP fusion destabilizers, primary screen, fluorescence, F442A cells; Q05BA5; 16 h; decrease of EGFP signal, % at 10 µM; hit rate 0.01% among 290,000;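 active = EGFP signal decrease of at least 30% at 10 µM or well 3 SD below plate mean, unless failing retest; inactive = the rest, including hits failing retest or dose response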
HSF1 inh: HSF1 inhibitors in luciferase reporter cells, primary screen, cell-based, NIH3T3, luminescence. hit rate 0.77% among 300,000. NIH3T3-HGL HSE-luciferase, MG132-induced, luminescence 8 h; active compounds read low. activity change, negative = inhibition, % at 7.5 µM (by protocol);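 active = more than half of replicate wells show activity change below -50%, luminescence cut by over half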;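 note: luciferase reports HSF-1 transcriptional activity via heat shock element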
Hsp70 activator: Hsp70 transcriptional activators, primary screen, cell-based, HeLa, Hsp70 promoter luciferase, luminescence, 10 µM | activation, % at 10 µM | HeLa Hsp70 promoter luciferase reporter; scaled: vehicle 0, proteasome-inhibitor control 100% | hit rate 0.04% among 200,000;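 active = activation above the mean across all tested compounds plus 3 SD, cutoff set per campaign, cut at about 5.5% in these data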
HSF-1 act: HSF-1 activators, primary screen, NIH3T3-HGL cells, MG132 stress, luminescence, single point; NIH3T3-HGL HSF-1 luciferase reporter, 8 h; 100% = twice DMSO control signal; activation, % at 9 µM; hit rate 1.7% among 300,000;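 active = mean replicate activation of at least 50% with a set share of replicates each reaching 50%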
HSP90 confirm: HSP90 inhibitors, confirmation, cell lysate, luminescence | hit rate 64% among 2,300 | inhibition, % at 5.9 µM | AID 1846, 2009 | rabbit reticulocyte lysate, luciferase refolding luminescence, 3 h | shares compounds with HSP90 refold inh; in the data active = inhibition above about 18%
luciferase ctr: firefly luciferase inhibitors, HSP90 counter-screen, confirmation, artefact control for HSP90 inhibitor project, biochemical, luminescence, triplicate; shares compounds with HSP90 refold inh; purified native firefly luciferase; inhibition, % at 5.9 µM; hit rate 48% among 2,300; AID 1847, 2009;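 active = inhibition above the mean inhibition of all tested sample wells plus 3 SD, cut at about 10% in these data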
Target sequence (P08659 whole entry, looked up): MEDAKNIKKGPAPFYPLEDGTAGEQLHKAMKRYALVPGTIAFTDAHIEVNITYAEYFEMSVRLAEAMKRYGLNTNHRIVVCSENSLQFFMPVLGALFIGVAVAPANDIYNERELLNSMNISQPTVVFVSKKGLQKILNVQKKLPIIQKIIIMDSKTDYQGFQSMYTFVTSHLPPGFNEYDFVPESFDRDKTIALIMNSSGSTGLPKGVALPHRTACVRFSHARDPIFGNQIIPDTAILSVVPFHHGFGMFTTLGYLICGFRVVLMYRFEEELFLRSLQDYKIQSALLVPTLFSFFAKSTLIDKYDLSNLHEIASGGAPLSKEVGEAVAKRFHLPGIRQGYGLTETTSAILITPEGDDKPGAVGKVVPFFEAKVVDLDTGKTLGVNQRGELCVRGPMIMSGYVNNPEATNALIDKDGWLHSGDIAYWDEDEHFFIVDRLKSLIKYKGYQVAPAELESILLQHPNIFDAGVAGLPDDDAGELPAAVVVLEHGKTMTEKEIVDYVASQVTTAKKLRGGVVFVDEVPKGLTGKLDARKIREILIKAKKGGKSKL
Of the large screens only hits and unclear results are named; the others gave an inactive call (follow-up assays come after a bar, where shown).

O=C(Nc1nc2cc3c(cc2s1)OCCO3)c1ccco1	HSP90 refold inh 78, HSF1 inh -55 (no result: Hsp70 activator) | HSP90 confirm 91 | luciferase ctr 89
Cn1cc(CN2CCCC(C(=O)Nc3cccc(-c4cc5ccccc5[nH]4)c3)C2)cn1 (configuration not stated)	HSP90 refold inh 22.7 (no result: Hsp70 activator) | HSP90 confirm inactive | luciferase ctr inactive
COc1ccc(-c2cc(=O)[nH][nH]2)cc1OC	HSP90 refold inh 34 | HSP90 confirm inactive | luciferase ctr inactive
Cc1nc(NC(=O)c2ccc(F)cc2)sc1C(=O)Nc1ccc2c(c1)CCC2	HSP90 refold inh 39.0 | HSP90 confirm 45.7 | luciferase ctr inactive
COc1ccccc1OCC(=O)Nc1ccc(S(=O)(=O)Nc2onc(C)c2C)cc1	none (no result: Hsp70 activator)
O=[N+]([O-])c1cccc(S(=O)(=O)NCCCn2ccnc2)c1	none (no result: Hsp70 activator)
CCOc1ccc(CCNC(=O)CSCC(=O)Nc2cccc(C)c2)cc1OCC	none (no result: HSP90 refold inh, NALP1 inh, p-CIP stab down, Hsp70 activator)
Cc1ccnc(NS(=O)(=O)c2cc(C(F)(F)F)ccc2Cl)c1	none (no result: Hsp70 activator)
CCC(=O)Nc1cccc(NC(=S)NC(=O)c2ccc(Cl)cc2Cl)c1	none
CCOC(=O)N/N=C/c1cn(CCCOc2ccc(C)cc2)c2ccccc12	HSP90 refold inh 18 | HSP90 confirm inactive | luciferase ctr inactive
Cc1cc(NC(=O)COc2coc(CN3CCN(c4ccccc4)CC3)cc2=O)no1	none (no result: HSP90 refold inh, NALP1 inh, p-CIP stab down, Hsp70 activator)
Cc1nnc(SCC(=O)Nc2ncc3c(n2)CC(c2ccccc2)CC3=O)s1 (configuration not stated)	HSP90 refold inh 35.0 | HSP90 confirm inactive | luciferase ctr inactive
CNC(=O)C1CCN(S(=O)(=O)c2c(C)noc2/C=C/c2ccc(C)cc2)CC1	none (no result: Hsp70 activator)
CCc1cc2c(-n3nc(C)cc3C)ncnc2s1	HSP90 refold inh 39.2 | HSP90 confirm inactive | luciferase ctr inactive
Cc1cc(C)nc(NC(=O)c2ccc(Cl)cc2Cl)n1	none
COC(=O)C1NN=C(C(=O)c2ccccc2)C1c1ccccc1 (configuration not stated)	none
CCOC(=O)C1CCN(C(=O)CN2C(=O)CSc3ccc(S(=O)(=O)N4CCOCC4)cc32)CC1	none (no result: Hsp70 activator)
CCOc1ccc(N(CC(=O)NCc2ccc(F)cc2)C(=O)CCC(=O)Nc2nccs2)cc1	none (no result: Hsp70 activator)
CCOC(=O)c1cnc(Nc2nc3ccccc3o2)nc1C	HSP90 refold inh 18.0 | HSP90 confirm 86.1 | luciferase ctr 75.0
Clc1nc(Cl)nc(-c2cn(-c3ccccc3)c3ccccc23)n1	none (no result: Hsp70 activator, HSF-1 act)
O=C1c2ccccc2NC(c2ccc3c(c2)OCCO3)N1c1ccc2c(c1)OCCO2 (configuration not stated)	HSP90 refold inh 22 | HSP90 confirm 17 | luciferase ctr inactive
Oc1ccc(-c2cn3c(n2)SCC3)cc1	none
COCc1cc(=O)n2[nH]cc(-c3ccsc3)c2n1	none (no result: Hsp70 activator)
COc1ccc(C(=O)Nc2cnccn2)cc1[N+](=O)[O-]	none (no result: Hsp70 activator)
O=C(O)c1cccc(NC(=S)NC(NC(=O)c2cccc([N+](=O)[O-])c2)C(Cl)(Cl)Cl)c1 (configuration not stated)	HSP90 refold inh 29.3 (no result: NALP1 inh, Hsp70 activator) | HSP90 confirm 74.6 | luciferase ctr inactive
CCc1cc2c(N3CCN(C(=O)c4ccco4)CC3)ncnc2s1	none
CC1(C)CC(=O)C2=C(C1)NC(=S)C(C#N)C21CCCCC1 (configuration not stated)	none (no result: NALP1 inh, Hsp70 activator)
Cc1ccn2cc(-c3ccc(Br)cc3)nc2c1	HSP90 refold inh 39.8 (no result: Hsp70 activator) | HSP90 confirm 59.8 | luciferase ctr 62.1
O=C(/C=C/c1ccc2c(c1)OCO2)Nc1nc2ccccc2s1	HSP90 refold inh 25 | HSP90 confirm 62 | luciferase ctr 20
COc1ccc(C(=O)Cn2c(C)nc([N+](=O)[O-])c2Br)cc1	HSP90 refold inh 22, HSF-1 act 172 (no result: Hsp70 activator) | HSP90 confirm inactive | luciferase ctr inactive
COc1ccccc1NC(=O)N[C@@H](Cc1c[nH]c2ccccc12)C(=O)NN	none (no result: Hsp70 activator)
Cc1[nH]n(-c2ccccc2)c(=O)c1C(c1ccccc1[N+](=O)[O-])C(C#N)C#N (configuration not stated)	HSP90 refold inh 28 (no result: Hsp70 activator) | HSP90 confirm inactive | luciferase ctr inactive
COc1ccc(-c2nc3c(c(SCC(=O)N4CCCC4)n2)COC(C)(C)C3)cc1	none (no result: Hsp70 activator)
CCOc1ccc(NC(=O)Nc2nnc(CC)s2)cc1	HSP90 refold inh 18 | HSP90 confirm inactive | luciferase ctr inactive
CCOc1ccc(CCNC(=O)C(C)n2nc(C)c3c(C)n(-c4ccccc4)nc3c2=O)cc1 (configuration not stated)	none (no result: Hsp70 activator)
COc1ccc(C(=O)c2coc3ccc(O)c(CN4CCCC4)c23)cc1	HSP90 refold inh 50 | HSP90 confirm inactive | luciferase ctr inactive
COc1ccc(CCNC(=O)CCCOc2ccc(Cl)cc2)cc1OC	none (no result: Hsp70 activator)
COc1cccc(Nc2nc(-c3sc(NC(=O)c4ccccc4)nc3C)cs2)c1	HSP90 refold inh 44.9 | HSP90 confirm inactive | luciferase ctr inactive
Cc1cc(/C=N/NC(=O)c2cccs2)c(C)n1-c1ccccc1	HSP90 refold inh 57, HSF1 inh -69 | HSP90 confirm 71 | luciferase ctr 66
O=C(CSC(=S)N1CCCCC1)c1ccccc1	HSP90 refold inh 54 | HSP90 confirm 73 | luciferase ctr 64
CC(Oc1ccccc1)C(=O)Nc1ccc(S(=O)(=O)Nc2nccs2)cc1 (configuration not stated)	HSP90 refold inh 40.5 (no result: Hsp70 activator) | HSP90 confirm inactive | luciferase ctr inactive
Nn1cnnc1N/N=C/c1ccc(Cl)c([N+](=O)[O-])c1	HSP90 refold inh 46, HSF1 inh -98 | HSP90 confirm inactive | luciferase ctr inactive
O=C(Nc1nc2ccccc2[nH]1)c1ccccc1	HSP90 refold inh 17 | HSP90 confirm 57 | luciferase ctr 39
COCCC(=O)N1CCCC(C(=O)c2ccc(C(F)(F)F)cc2)C1 (configuration not stated)	none (no result: Hsp70 activator)
Cc1cc(C)cc(Nc2ccc(C(=O)O)cc2N)c1	HSP90 refold inh 23.3 | HSP90 confirm inactive | luciferase ctr inactive
